The target in assay [1] is Luciferin 4-monooxygenase (Photinus pyralis) (UniProt P08659). The experiment in a line: qHTS assay to identify small molecule inhibitors of firefly luciferase (AID 1224835). Further: nearly all actives have a fitted effect of over 25% in size. Further: potency means the concentration at half of the fitted maximal effect. Put shortly:
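Quantitative HTS format; KM concentrations of both substrates. Purified P. pyralis FLuc activity quantified from luminescence images.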
A general note: In qHTS, concentration-response curves come from the screen itself.

A short description of assay [2]: qHTS assay to identify small molecule agonists of the constitutive androstane receptor (CAR) signaling pathway - cell viability counter screen (AID 1224836). Further: nearly all actives have a fitted effect of over 45% in size. Put shortly: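 HepG2 cells stably carrying hCAR and a CYP2B6-2.2kb reporter; 15-concentration compounds plus PK11195 (final 0.75 uM), 23 hr at 37 C/5% CO2. Viability read by CellTiter-Fluor fluorescence.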
The nature of assay [3]: qHTS assay to identify small molecule antagonists of the constitutive androstane receptor (CAR) signaling pathway - cell viability counter screen (AID 1224837). Further: nearly all actives have a fitted effect of over 45% in size. The gist of the method:
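HepG2 cells stably carrying hCAR and CYP2B6-2.2kb reporter, stimulated with 50 nM CITCO and compounds at 15 concentrations for 23 h at 37 C. Viability measured by CellTiter-Fluor fluorescence.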

A short description of assay [4]: qHTS assay to identify small molecule antagonists of the estrogen related receptor signaling pathway with the pleiotropic PPARgamma coactivator (PGC) from Tox21 10K library - cell viability counter screen (AID 1224840; active means well fitted cell-killing curve with a large enough effect in the repeat runs, not every such curve was filed as active; further: nearly all actives have a fitted effect of over 40% in size). The gist of the method: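 PGC/ERR cells (2,000/well) plated 6 h, then compound-treated for 17.5 h at 37 C. Viability measured by CellTiter-Fluor fluorescence after 30 min at 37 C, multiplexed with the pathway assay.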

For assay [5], the target named is Thyrotropin receptor (Homo sapiens) (UniProt P16473). Put plainly: qHTS assay to identify small molecule agonists of the thyroid stimulating hormone receptor (TSHR) signaling pathway (AID 1224843; calls by dose curve; further: nearly all actives have a fitted effect of over 45% in size). Put shortly:
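TSHR-expressing HEK293 cells (800 per well) were exposed to compounds for 30 min at room temperature. cAMP was then detected by HTRF competition with cAMP-d2 and anti-cAMP cryptate, read after 1 h at room temperature. Fifteen concentrations, triplicate.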

Assay [6] is described as follows: qHTS assay to identify small molecule agonists of the hypoxia (HIF-1) signaling pathway (AID 1224846; active means well fitted activation curve with a large enough effect in the signal ratio in the repeat runs, not every such curve was filed as active; the % refers to the signal ratio). Put shortly: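 HRE-bla ME-180 beta-lactamase reporter cells in medium with 0.5% dialyzed FBS, pre-incubated 5 h then exposed to compounds 17 h at 37C, 5% CO2; reporter induction read with CCF4-AM FRET substrate.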
Assay [7] can be described thus: qHTS assay to identify small molecule agonists of H2AX - cell viability counter screen (AID 1224847; calls by dose curve; further: top concentration of the series differs between compounds; nearly all actives have a fitted effect of over 30% in size). Put shortly:
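CHO-K1 cells plated overnight at 37C, then exposed 3 h at 37C to compounds at 15 concentrations (0.76% DMSO final). Viability by CellTiter-Glo luminescence after 30 min at room temperature.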

A short description of assay [8]: qHTS RealTime-Glo MT Cell Viability Assay in HepG2 cells - 24 hour (AID 1224867). Further: nearly all actives have a fitted effect of over 50% in size. Put shortly: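 Cells + NanoLuc/prosubstrate dispensed (600 cells/well) → 5 h at 37 C/5% CO2 → compounds in DMSO transferred → 40 h incubation at 37 C, luminescence read at 0, 8, 16, 24, 32, 40 h.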
Assay [9] is described as follows: qHTS RealTime-Glo MT Cell Viability Assay in HEK293 cells - 32 hour (AID 1224868). Further: top concentration of the series differs between compounds; nearly all actives have a fitted effect of over 50% in size. The gist of the method: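 Tox21 10K qHTS, HEK293, 600 cells/well, RealTime-Glo reagent co-dispensed with cells; 5 h preincubation, compound by pintool, 37 C, luminescence at 0–40 h.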
Assay [10] is described as follows: A CellTox Green Cytotoxicity Assay to monitor cytotoxicity in HEK293 cells - 0 hour (AID 1224869). Further: nearly all actives have a fitted effect of over 50% in size. The gist of the method:
(§1)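 HEK293 cells, 600/well, were preincubated 5 hours and then exposed to compounds at 37 C for up to 40 hours. A cell-impermeant cyanine dye staining dead-cell DNA was read by fluorescence at 0, 8, 16, 24, 32 and 40 h time points.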

A short description of assay [11]: qHTS RealTime-Glo MT Cell Viability Assay in HepG2 cells - 40 hour (AID 1224870). Further: nearly all actives have a fitted effect of over 50% in size. Put shortly:
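HepG2 cells mixed with RealTime-Glo MT reagents (NanoLuc plus cell-permeant prosubstrate) were seeded at 600 cells/well, incubated 5 h at 37 C/5% CO2, then pinned with compounds in DMSO; nonlytic luminescence tracked viability during 40 h treatment.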

Assay [12] is described as follows: A CellTox Green Cytotoxicity Assay to monitor cytotoxicity in HEK293 cells - 40 hour (AID 1224871). Further: nearly all actives have a fitted effect of over 45% in size. The gist of the method: as §1
Assay [13] concerns the target Nuclear receptor subfamily 1 group I member 3 (Homo sapiens) (UniProt Q14994). Put plainly: qHTS assay to identify small molecule agonists of the constitutive androstane receptor (CAR) signaling pathway (AID 1224839). Further: nearly all actives have a fitted effect of over 15% in size. The gist of the method: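 HepG2 cells stably co-transfected with hCAR and a CYP2B6-2.2kb luciferase reporter; compounds at 15 concentrations with 0.75 uM PK11195 present. After 24 hr at 37 C, luciferase read by ONE-Glo luminescence.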

Assay [14] is described as follows: qHTS assay to identify small molecule antagonists of the estrogen related receptor signaling pathway with the pleiotropic PPARgamma coactivator (PGC) from Tox21 10K library (AID 1224841; call rule not given here). The gist of the method: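 PGC/ERR cell line, 2,000 cells/well, pre-incubated 6 hours at 37 C, then exposed to compounds for 18 hours at 37 C; luciferase read with One-Glo luminescence after 30 min at room temperature.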

Assay [15] is described as follows: qHTS assay to identify small molecule agonists of the estrogen related receptor signaling pathway with the pleiotropic PPARgamma coactivator (PGC) from Tox21 10K library (AID 1224842). Further: nearly all actives have a fitted effect of over 15% in size. Further: potency means the concentration at half of the fitted maximal effect. The gist of the method: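 PGC/ERR reporter cells (NTP line) were seeded 2,000 per well, rested 6 h at 37 C/5% CO2, then pin-dosed with compounds in DMSO for 18 h at 37 C; luciferase read by One-Glo luminescence after 30 min at room temperature.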

Assay [16] in a line: qHTS assay to identify small molecule agonists of the hypoxia (HIF-1) signaling pathway - cell viability counter screen (AID 1224844; calls by dose curve; further: nearly all actives have a fitted effect of over 50% in size). The gist of the method: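 HRE-bla ME-180 cells, 2,000/well in 0.5% dialyzed FBS medium, treated 17 h at 37C with compounds. Viability read in the same wells as the bla reporter, by CellTiter-Glo luminescence after 30 min at room temperature.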

Assay [17] can be described thus: qHTS assay to identify small molecule antagonists of the estrogen related receptor (ERR) signaling pathway from Tox21 library (AID 1224848). Further: nearly all actives have a fitted effect of over 50% in size. Put shortly:
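Cells: ERR line, 2,000/well; 6 h preincubation 37 C/5% CO2. Cpd in DMSO via pin tool; 18 h, 37 C. ONE-Glo, 30 min RT, luminescence.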

A short description of assay [18]: qHTS assay to identify small molecule agonists of the estrogen related receptor (ERR) signaling pathway from Tox21 library (AID 1224849; calls by dose curve; further: nearly all actives have a fitted effect of over 15% in size). The settings on record: ERR reporter cell line, ONE-Glo luciferase, 18 h; at 92.4 µM (top of the series) unless noted. Put shortly: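 ERR reporter cells (NTP line) pre-incubated 6 hours at 37 C, then exposed to compounds for 18 hours at 37 C. ONE-Glo luciferase luminescence was read after 30 minutes at room temperature.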

The target in assay [19] is Nuclear receptor subfamily 1 group I member 3 (Homo sapiens) (UniProt Q14994). Put plainly: qHTS assay to identify small molecule antagonists of the constitutive androstane receptor (CAR) signaling pathway (AID 1224838). Further: nearly all actives have a fitted effect of over 40% in size. Put shortly: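 HepG2 cells stably carrying hCAR and a CYP2B6-2.2kb luciferase reporter, seeded 4 hrs before compound (15 concentrations). Stimulated with 50 nM CITCO for 24 hr at 37 C. ONE-Glo luminescence read after 30 min at room temperature.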

Assay [20] can be described thus: qHTS assay to identify small molecule agonists of H2AX (AID 1224845; active means well fitted activation curve with a large enough effect in the signal ratio in the repeat runs, not every such curve was filed as active; the % refers to the signal ratio). Put shortly: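 Wild-type CHO-K1 cells plated overnight, then exposed 3 hr at 37C to compounds at 15 concentrations (0.76% DMSO). Lysed, then HTRF anti-pH2AX(S139)-cryptate/anti-H2AX-d2 detection after 24 hr at room temperature; emissions 665 and 620 nm.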

The structures appear in SMILES notation. Values without a mark were called inactive. Inconclusive results are not listed. Activity calls are given as the source filed them. Unless noted, the call rests on the fitted dose curve; in most records, active means well fitted curve in the direction sought with a large enough effect in the repeat runs; inconclusive means weak or mixed curves; inactive means no such curve, though single readings can be large; an effect the other way counts as inactive or inconclusive.
On the % scale 0 is the no-effect control and ±100 the full control effect.

Chain of Nuclear receptor subfamily 1 group I member 3 (Homo sapiens) (Q14994 whole entry, looked up): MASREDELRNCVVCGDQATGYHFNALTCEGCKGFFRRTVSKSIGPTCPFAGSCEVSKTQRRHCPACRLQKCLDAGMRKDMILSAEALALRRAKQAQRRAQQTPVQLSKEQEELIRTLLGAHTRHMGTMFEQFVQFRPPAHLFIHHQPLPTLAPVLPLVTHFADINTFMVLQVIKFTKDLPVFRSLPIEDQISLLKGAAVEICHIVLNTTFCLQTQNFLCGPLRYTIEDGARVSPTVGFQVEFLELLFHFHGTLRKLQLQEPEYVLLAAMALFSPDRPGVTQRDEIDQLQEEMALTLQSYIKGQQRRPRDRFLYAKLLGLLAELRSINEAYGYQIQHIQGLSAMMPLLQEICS
Chain of Luciferin 4-monooxygenase (Photinus pyralis) (P08659 whole entry, looked up): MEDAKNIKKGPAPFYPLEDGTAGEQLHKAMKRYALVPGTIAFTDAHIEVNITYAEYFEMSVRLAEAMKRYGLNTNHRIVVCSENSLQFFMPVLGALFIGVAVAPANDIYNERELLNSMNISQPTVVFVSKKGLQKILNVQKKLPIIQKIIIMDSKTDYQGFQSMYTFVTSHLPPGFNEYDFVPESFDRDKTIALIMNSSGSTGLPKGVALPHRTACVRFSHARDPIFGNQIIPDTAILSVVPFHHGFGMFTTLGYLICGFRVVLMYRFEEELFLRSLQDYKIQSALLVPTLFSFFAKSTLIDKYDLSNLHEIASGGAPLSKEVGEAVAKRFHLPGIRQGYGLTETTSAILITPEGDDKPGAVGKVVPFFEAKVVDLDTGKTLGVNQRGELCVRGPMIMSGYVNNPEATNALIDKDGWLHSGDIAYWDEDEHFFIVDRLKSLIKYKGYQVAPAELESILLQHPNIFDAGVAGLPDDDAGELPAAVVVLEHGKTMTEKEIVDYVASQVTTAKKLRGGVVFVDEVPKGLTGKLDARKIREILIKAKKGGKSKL
Chain of Thyrotropin receptor (Homo sapiens) (P16473 whole entry, looked up): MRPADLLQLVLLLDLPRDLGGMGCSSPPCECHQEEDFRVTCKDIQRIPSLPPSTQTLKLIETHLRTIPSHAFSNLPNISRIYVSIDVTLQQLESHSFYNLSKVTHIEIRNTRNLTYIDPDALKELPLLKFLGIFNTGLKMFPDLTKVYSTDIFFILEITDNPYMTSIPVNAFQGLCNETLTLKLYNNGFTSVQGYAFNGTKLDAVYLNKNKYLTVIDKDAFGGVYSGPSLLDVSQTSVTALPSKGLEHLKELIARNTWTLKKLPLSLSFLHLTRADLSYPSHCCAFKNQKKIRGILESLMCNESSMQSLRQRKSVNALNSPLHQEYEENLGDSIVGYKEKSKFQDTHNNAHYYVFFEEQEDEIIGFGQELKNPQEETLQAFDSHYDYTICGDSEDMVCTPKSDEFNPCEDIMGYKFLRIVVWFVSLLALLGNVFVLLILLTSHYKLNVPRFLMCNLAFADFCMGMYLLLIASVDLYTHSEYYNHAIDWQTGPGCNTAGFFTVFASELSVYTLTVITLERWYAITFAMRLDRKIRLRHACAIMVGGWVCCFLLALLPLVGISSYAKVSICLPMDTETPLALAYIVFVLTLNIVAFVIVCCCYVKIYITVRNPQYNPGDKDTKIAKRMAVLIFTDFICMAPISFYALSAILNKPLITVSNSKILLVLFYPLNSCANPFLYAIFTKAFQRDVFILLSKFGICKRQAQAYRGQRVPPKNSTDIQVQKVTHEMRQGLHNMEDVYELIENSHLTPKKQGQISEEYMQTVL

As to `CCNCCO`, the Potency entry in [1], in assay [2], in [3], in assay [4], in assay [5] and in assay [7] was “inactive” each time. Further, the Potency entry in [8], in assay [9], in assay [10], in [11] and in [12] was “inactive” in each case. In [6], the result was inactive.
Consider `CCCNC(C)C(=O)Nc1c(C)csc1C(=O)OC` (configuration not stated), for which the Potency result in [1], in [2], in assay [13], in assay [4], in [14] and in [15] was “inactive” in each case. Besides, the Potency entry in [5], in assay [16], in [17], in assay [8], in assay [9] and in assay [10] was “inactive” throughout. For the same compound, the Potency entry in [11] and in assay [12] was “inactive” throughout. In addition, in [18], the activity change, positive = activation was -1.49% [at 42.5 µM].
Consider `Cc1cn([C@@H]2O[C@H](CO)[C@@H](O)[C@@H]2F)c(=O)[nH]c1=O`, for which the Potency result in assay [1], in assay [2], in assay [19], in [13], in [4] and in assay [5] was “inactive” each time. The Potency entry in [16], in assay [20], in [8], in [9], in [10] and in assay [11] was “inactive” each time. The Potency entry in assay [12] is “inactive”. Also, the compound was classed as inactive in [6].
Consider `CN(C)Cc1ccccc1`, for which the Potency result in assay [1], in [2], in [3], in assay [4], in assay [5] and in [7] was “inactive” each time. Besides, the Potency result in [8], in [9], in assay [10] and in assay [12] was “inactive” each time. In addition, in assay [6], the compound was classed as inactive.
Turning to `O=Cc1ccc(O)c(O)c1O`, the Potency result in [1], in [2], in assay [19], in [4], in assay [16] and in [7] was “inactive” in each case. In addition, the Potency result in assay [8], in [9], in [10], in assay [11] and in assay [12] was “inactive” each time. In assay [6], the outcome was inactive.
As for `CCOc1ccc(OCC)c(Cl)c1`, the Potency result in [1], in assay [2], in assay [19], in assay [13], in assay [4] and in assay [14] was “inactive” in each case. Also, the Potency result in assay [15], in [5], in [16], in assay [20], in [7] and in assay [17] was “inactive” in each case. Besides, the Potency result in assay [8], in [10] and in [11] was “inactive” throughout. Also, in assay [6], the compound was called inactive. Besides, the activity change, positive = activation in [18] is 4.33%.
With `CC/C=C\CCOC(=O)C(C)C`, the Potency result in assay [1], in [2], in [4], in [5], in assay [16] and in [7] was “inactive” throughout. The Potency entry in [8], in [9], in assay [10], in assay [11] and in assay [12] was “inactive” throughout. Further, in assay [6], the result was inactive.
`CC(C)C[C@H](NC(=O)OCC1c2ccccc2-c2ccccc21)C(=O)O`: the values for the Potency in [1] and in assay [15] were 3.56 µM (active) and 15.4 µM (active), respectively. For the same compound, the Potency entry in assay [4], in [14], in assay [5], in [16], in [20] and in [7] was “inactive” each time. Further, the Potency result in assay [17], in assay [8], in assay [9], in [10], in assay [11] and in [12] was “inactive” throughout. Moreover, the result in assay [6] was inactive. Further, the activity change, positive = activation in [18] is 147% (active).
Take `COC(C)CCO` (configuration not stated): the Potency entry in assay [2], in assay [3], in assay [19], in [13], in assay [4] and in [5] was “inactive” each time. For the same compound, the Potency entry in [16], in assay [20], in [7], in assay [8], in [11] and in [12] was “inactive” each time. For the same compound, the call in [6] was inactive.

These data come from PubChem BioAssay (Tox21).
